# Reference: PubChem BioAssay (NCI)
# This is part of a sample that, as a whole, favours compounds with a hit. Of some 83,000 tested, about 20% had one in any assay.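 Results are percent growth after 48 hours of single-concentration exposure. 100 means growth as in untreated cells, lower positive values show inhibition; negative values down to -100 show cell death.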 The source made the active and inactive calls. The calls were made as follows: active = growth percent below 10; inactive = the rest.
# Tested on: SF-539 CNS
# Test: NCI-60 one-dose screen, 48 h (100 = growth as untreated, 0 = no growth, -100 = all killed)
# Details: 10 µM unless noted
row,Compound,growth
1,O=[N+]([O-])c1cc2c(cc1Br)-c1ccccc1C2,101% (inactive)
2,Clc1ccc(Nc2nc(Nc3ccccc3)nc(Nc3ccc(-c4cc(-c5ccc(Cl)cc5)on4)cc3)n2)cc1,54.2% (inactive)
3,Cc1cc(=O)c2c(C)ccc(C)c2[nH]1,107% (inactive)
4,Cc1cc(=O)[nH]n1-c1cc(Cl)ccc1N,102% (inactive)
5,CC(C)OC1=C(Cl)C(=O)c2ccccc2C1=O,38.4% (inactive)
6,COc1cccc(C2CC(=O)Nc3cc4c(cc32)OCO4)c1OC (stereo not given),88.5% (inactive)
7,COc1ccccc1CNCCCCCCCCCCCCN1C(=O)c2ccc3c4c(ccc(c24)C1=O)C(=O)N(CCCCCCCCCCCCNCc1ccccc1OC)C3=O,1.92% (active)
8,O=C1C=CC(=O)N1CCCCCCCCCCN1C(=O)C=CC1=O,91.1% (inactive)
9,Cc1ccc(N=c2nc3sc4c(C)ccc(C)c4n3c(N)c2C#N)cc1,99.1% (inactive)
10,COc1cc2nc(SCc3cc(OC)c(OC)c(OC)c3)n(-c3ccccc3OC)c(=O)c2cc1OC,89.9% (inactive)
11,Cc1nc2nc(C(F)(F)F)[nH]c2nc1C,120% (inactive)
12,CC(C)(C)[Si](C)(C)OC1[C@@H](CNC(=O)NC(=O)CCl)O[C@@H](n2cnc3c(N)ncnc32)[C@H]1O[Si](C)(C)C(C)(C)C (stereo not given in full),15% (inactive)
13,Fc1ccccc1Nc1ccc2nnc(-c3ccncc3)n2n1,106% (inactive)
14,NC(=O)c1nc2c([nH]c1=O)CCCC2,96.6% (inactive)
15,CCN1CCN(C(=S)SCC(=O)Nc2nc3ccc(OC)cc3s2)CC1,109% (inactive)
